# Bioassay records as filed in PubChem BioAssay.
# Only some compounds are listed: those with a hit (about 2.8% of all), similar ones and a draw of the others.
# DRD3 agonist = qHTS of D3 Dopamine Receptor Agonist: qHTS; D(3) dopamine receptor (Homo sapiens), P35462; D3R DiscoveRx beta-arrestin cells, luminescence, 90 min; max activation, %; actives 0.58% (n = 410,000); AID 652048, 2013; in the data active = max activation above about 30%
#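 Agonist-mode cell screen: cells plated at 1500/well and incubated overnight at 37 °C, then exposed to library compounds for 90 min at 37 °C. Detection reagent was added for 30–60 min at room temperature, and luminescence was read.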
# LDHA inh = qHTS assay for inhibitors of human lactate dehydrogenase; L-lactate dehydrogenase A chain (Homo sapiens), P00338; purified LDHA, NADH/diaphorase-resazurin fluorescence; stronger effect = lower value; activity change, % (values are at about 110 or 230 µM); actives 0.15% (n = 480,000); AID 1347041, 2019; in the data active = activity change below about -30%; inconclusive = mostly about -25% to -30%
#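 Human LDH5 (2 nM) was incubated with 0.06 mM NADH and 0.2 mM pyruvate for 5 min at room temperature in Tris pH 7.4. Remaining NADH was coupled through diaphorase/resazurin, and resorufin fluorescence was read at 0 and 20 min.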
# RGS4 inhibitor = Inhibitors of Regulator of G Protein Signaling (RGS) 4: qHTS | Regulator of G-protein signaling 4 (Homo sapiens), P49798 | Transcreener GDP fluorescence polarization, RGS4-accelerated GTP hydrolysis | Potency, µM (series often up to 114 µM), actives largely listed as inhibitors | actives 0.039% (n = 390,000); active = well fitted inhibition curve with a large enough effect; inconclusive = small, poorly fitted or top-dose-only effect; inactive = no such curve, though single readings can be large or run the other way; also: nearly all actives have a fitted effect of over 75% in size
# Target sequence (P49798 whole entry, looked up): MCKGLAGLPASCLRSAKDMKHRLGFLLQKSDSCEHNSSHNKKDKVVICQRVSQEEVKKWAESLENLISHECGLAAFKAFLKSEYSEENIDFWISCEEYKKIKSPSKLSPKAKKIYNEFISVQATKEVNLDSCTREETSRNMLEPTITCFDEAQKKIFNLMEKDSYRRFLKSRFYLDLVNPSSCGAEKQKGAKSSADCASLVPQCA
#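 MLSMR compounds (23 nl, pin-transferred) preincubated 10 min at room temperature with a 500nM (2x) first reagent, then RGS4 at 900nM (2x) plus Transcreener GDP mix added; fluorescence polarization (620/688 nm) read before and after 90 min at 30 °C.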
# DRD3 antagonist = qHTS of D3 Dopamine Receptor Antagonist: qHTS. actives 2.5% (n = 360,000). max response, negative = inhibition, %. D(3) dopamine receptor (Homo sapiens), P35462. D3R cells, DiscoveRx beta-arrestin luminescence, antagonist mode; stronger effect = lower value; in the data active = max response below about -50%; inconclusive = no clear call, values can overlap the other calls
#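 Cells plated overnight at 1500 cells/well, then exposed to library compounds with dopamine controls for 90 minutes at 37 degrees C. DiscoveRx reagent added for 30–60 minutes at room temperature; luminescence read, quantitative HTS format.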
# PI4K2A block = qHTS for small molecular inhibitors of PI4K2A. Phosphatidylinositol 4-kinase type 2-alpha (Homo sapiens), Q9BTU6. AID 1346378, 2018. activity change, negative = inhibition, % at 76.9 µM. purified PI4K2A, ADP-Glo luminescence, 1 h; stronger effect = lower value. actives 0.13% (n = 420,000); in the data active = activity change below about -50%; inconclusive = mostly about -30% to -49%
# Target sequence (Q9BTU6 whole entry, looked up): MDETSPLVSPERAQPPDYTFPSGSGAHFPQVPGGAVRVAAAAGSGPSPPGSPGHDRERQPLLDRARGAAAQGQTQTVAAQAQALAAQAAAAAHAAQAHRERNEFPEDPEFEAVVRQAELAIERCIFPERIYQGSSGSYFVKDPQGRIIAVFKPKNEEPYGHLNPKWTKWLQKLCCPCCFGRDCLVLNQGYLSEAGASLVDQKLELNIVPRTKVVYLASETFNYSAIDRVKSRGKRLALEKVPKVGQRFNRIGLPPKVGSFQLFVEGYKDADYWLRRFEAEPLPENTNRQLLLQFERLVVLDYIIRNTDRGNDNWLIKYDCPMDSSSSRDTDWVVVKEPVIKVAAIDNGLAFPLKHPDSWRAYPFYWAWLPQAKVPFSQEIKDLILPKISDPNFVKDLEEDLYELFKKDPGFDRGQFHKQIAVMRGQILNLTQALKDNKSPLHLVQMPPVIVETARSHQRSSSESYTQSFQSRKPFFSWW
#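 Compounds are screened against recombinant PI4K2A using PI as substrate and ATP, the latter dispensed at 300 microM. Reactions run one hour at ambient temperature before ADP-Glo detection; full inhibition defined by wells lacking enzyme.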
# pAkt inh = HTS Assay for Inhibitors of Akt Phophorylation: Primary Screen; Neuro2A IGF-stimulated pAkt S473 HTRF, 20 min; stronger effect = lower value; activity change, % for hits at 50 µM; actives 0.32% (n = 360,000); in the data active = activity change below about -80%; inconclusive = mostly about -51% to -80%
#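 Neuro2A cells (4,500/well, DMEM with 0.5% FBS) were treated with compound at a single 50 µM final concentration, stimulated with 6 nM IGF for 20 min at 37 °C, and lysed. Phospho-Akt Ser473 was read by HTRF as 665/615 ratio ×10^4.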
# A number is an active result; . = inactive; ? = inconclusive; / = no result given; ! = not confirmed by another sample; [ ] = another dose, or the depositor's remark.
SMILES,DRD3 agonist,LDHA inh,RGS4 inhibitor,DRD3 antagonist,PI4K2A block,pAkt inh
O=C(CSc1nncs1)N(Cc1ccc(F)cc1)C12CC3CC(CC(C3)C1)C2,/,.,/,/,/,/
COc1ccc(C)cc1Nc1n[n+](-c2ccccc2)c(-c2c(Cl)cccc2Cl)s1,.,.,.,-87.4,.,.
CC(C(=O)N(C)Cc1ccccc1)N1CCN(C/C=C/c2ccccc2)CC1 (centres undefined),.,-31,.,.,.,.
O=C(Nc1ccc(C(=O)NCCCN2CCN(c3ccccc3)CC2)cc1)C1=CSCCO1,.,.,.,-73.0,.,.
O=C(CSc1nnc(Cc2cccs2)n1C1CCCCC1)N1CCN(c2ccccn2)CC1,/,.,/,/,/,/
C=CC#CC1(O)CC(C)N(C)CC1C (centres undefined),.,.,.,-66.1,.,.
O=C(NCCc1c[nH]c2ccccc12)NC1CCCCCCC1,/,.,/,/,/,/
C=CCOc1ccc(NC(=O)c2ccccc2)cc1,/,.,/,/,/,/
Cn1nc(-c2ccccc2F)c2cc(C(=O)N3CCN(c4ccccc4F)CC3)sc21,50.7,.,.,/,.,/
CCC(c1nnnn1C(C)(C)C)N1CCN(C/C=C/c2ccccc2)CC1 (centres undefined),.,.,/,-80,.,.
O=C(CCN1CCN(c2ccccc2)CC1)Nc1ccc(Cl)cc1,.,.,.,-62,.,.
O=[N+]([O-])c1ccc(N2CCN(S(=O)(=O)c3ccccc3)CC2)c2cccnc12,.,.,.,?,.,.
CCOC(=O)c1c(/N=C/c2ccc(OC)cc2O)sc2c1CCN(C)C2,.,.,.,.,.,.
C/C(=C\c1ccccc1)CN1CCN(C)CC1,.,.,.,-56,.,.
O=C(CCCc1nc(-c2ccc(Cl)cc2)no1)NCC1CCCO1 (centres undefined),34,.,.,.,.,.
COC1(OC)N=C(N)C2(C#N)C(c3cccc(Oc4ccccc4)c3)C12C#N (centres undefined),.,.,.,-50,.,.
CC1CCN(CC(=O)N2CCc3ccccc32)CC1,.,.,.,-58,.,.
CCCCNc1cc(NC(C)=O)cc2cc(OC)c(OC)cc12,53,.,.,-75,.,.
Cc1cc(C)n(S(=O)(=O)c2ccc(Cl)cc2)n1,.,.,.,.,.,.
CCOC(=O)c1sc(Nc2ccc(C(C)=O)cc2)nc1C,/,.,/,/,/,/
Cc1ccc(C(=O)c2cccc(C(=O)c3ccc(C)c(C)c3)c2)cc1C,/,.,/,/,/,/
CCOC(=O)C1CCCN(c2nc3ccccc3nc2C(C#N)C(=O)OCCOC)C1 (centres undefined),.,.,.,.,.,.
CC(=O)c1ccc(/C=C/c2ccccc2)cc1,/,.,/,/,/,/
CN(CC(=O)Nc1ccc(Cl)cc1)C(=O)c1cccc(S(=O)(=O)NCc2ccccc2)c1,.,.,.,-64,.,.
CSc1ncc(C(=O)NCc2ccccc2Cl)c(C)n1,/,.,/,/,/,/
SMILES,DRD3 agonist,LDHA inh,RGS4 inhibitor,DRD3 antagonist,PI4K2A block,pAkt inh
O=C(Nc1cccc(Cl)c1)c1ccc(NCCCN2CCOCC2)c([N+](=O)[O-])c1,.,.,.,-89,.,.
O=C1C2C3C=CC(C3)C2C(=O)N1/N=C/c1cc(Br)cc([N+](=O)[O-])c1O (centres undefined),.,.,.,-68.3,.,.
CC1(C)CC(NC(=S)Nc2ccc(Br)cc2)CC(C)(C)N1,/,.,/,/,/,/
CC(C)(C)c1nnc(N/N=C/c2ccccc2O)n(N)c1=O,33.5,.,.,.,.,.
CC(Sc1cc(Cl)ccc1Cl)C(=O)NC(C)c1ccccn1 (centres undefined),/,.,/,/,/,/
CCOCCCNC(=O)CSCc1nc(-c2ccc(C)cc2)oc1C,/,-34,/,/,/,/
CCCN(Cc1cc(OC)c(OC)c(OC)c1)Cc1cc(=O)n2cc(C)sc2n1,/,.,/,/,/,/
O=S(=O)(c1cc(Cl)ccc1Cl)N1CCN(c2nnnn2-c2ccccc2)CC1,/,.,/,/,/,/
COc1cccc(CN2CCN(S(=O)(=O)c3ccccc3)CC2)c1OC,.,.,.,.,.,.
CC(NC(=O)c1nccnc1N)c1ccccc1 (centres undefined),/,.,/,/,/,/
O=C1c2ccccc2S(=O)(=O)N1Cc1cc(=O)n2ccsc2n1,.,.,.,-75.5,.,.
Cc1cc(Cl)c(OCCCNC2CCCC2)c(Br)c1,.,.,.,?,.,.
COc1ccc(-c2ocnc2C(=O)Nc2ccc(C)c(Cl)c2)cc1OC,/,.,/,/,/,/
Cc1ccc2c(c1)-c1nc3ccccc3cc1/C2=C\c1cccnc1,/,.,/,/,/,/
COc1cc(/C=C2/NC(=O)NC2=O)ccc1OCC(=O)O,/,.,/,/,/,/
O=C1C=CC(=O)C(C2=C3C(=O)N(CCc4ccccc4)CC(=O)N3CCC2)=C1,.,.,?,-72,.,.
Cc1ccc(NN2C(=O)C=C(c3ccc(Cl)cc3)C2=O)cc1,.,.,?,-53,.,.
Cc1ccc(-c2nn(-c3cc(N4CCOCC4)ccc3[N+](=O)[O-])c(=O)c3ccccc23)cc1,/,.,/,/,/,/
Cc1nnc2sc(-c3cccc(NC(=O)C(C)(C)C)c3)nn12,/,.,/,/,/,/
CN(C)CCOCCOc1ccccc1-c1ccccc1,.,-47,.,-69,.,.
CN1CCN(Cc2cccc(Oc3ccccc3)c2)CC1,.,.,.,.,.,.
Cc1ccccc1C(=NCCCN(C)C)c1ccccc1C,.,.,.,-75,.,.
COc1ccc(NS(=O)(=O)c2ccc(N)c(C(=O)O)c2)cc1,.,.,.,?,.,-115.4%
CC1(C)CC(=O)C(C(C2=C(O)CC(C)(C)CC2=O)c2cc(Cl)c(O)c(Cl)c2)C(=O)C1 (centres undefined),/,.,/,/,/,/
CCN(CC)CCNc1oc(-c2ccccc2)nc1S(=O)(=O)c1ccccc1,.,.,.,-76,.,.
Cc1nc(-c2ccc(Cl)cc2)sc1C1(C)CC(c2ccc([N+](=O)[O-])cc2)=NO1 (centres undefined),51,.,.,.,.,.
Cc1[nH]c2ccc(C(=O)NCCCN3CCCCC3)cc2c1C,.,.,.,?,.,.
Cc1ccc(S(=O)(=O)Oc2ccc(C3C4=C(CC(C)(C)CC4=O)OC4=C3C(=O)CC(C)(C)C4)cc2)cc1,/,.,/,/,/,/
CN(CCOc1ccc(Cl)cc1)CC(O)c1ccccc1 (centres undefined),.,.,.,-51.9,.,.
N#Cc1c(N)n[nH]c1CCCNC(=O)NC(c1ccccc1)C1CC1 (centres undefined),/,.,/,/,/,/
